# Measurements: PubChem BioAssay (Tox21)
# Inconclusive results are not listed. Where a call stands in place of a potency, no number is given. Calls of active or inactive are those of the source. Unless noted, calls come from the whole dose curve; as a rule, active = well fitted curve in the direction sought with a large enough effect in the repeat runs; inconclusive = weak or mixed curves; inactive = no such curve, though single readings can be large; an effect the other way counts as inactive or inconclusive.
# Experiments:
# [1] = qHTS assay to identify small molecule antagonists of the glucocorticoid receptor (GR) signaling pathway - cell viability counter screen (AID 720693); conditions: GR-bla HeLa viability, CellTiter-Glo luminescence, 18 h, with 5 nM dexamethasone present; series mostly up to 58.5 µM; note: nearly all actives have a fitted effect of over 55% in size
# [2] = qHTS assay for identifying genotoxic compounds that show differential cytotoxicity against isogenic chicken DT40 cell lines with known DNA damage response pathways - wild type cell line (AID 743012); conditions: DT40 wild type chicken cells viability, CellTiter-Glo, 40 h; series mostly up to 68.4 µM; note: nearly all actives have a fitted effect of over 60% in size; note: potency is the fitted concentration of half-maximal effect
# Outline: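 Using parental DT40 (300 cells/well), compounds delivered in DMSO incubate 40 h at 37 C/5% CO2. CellTiter-Glo reagent then stands 30 min at room temperature, and luminescence gives cell viability.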
# [3] = qHTS assay to identify small molecule antagonists of the androgen receptor (AR) signaling pathway - cell viability counter screen (AID 743033; note: nearly all actives have a fitted effect of over 45% in size); conditions: AR-bla HEK293 viability, CellTiter-Glo luminescence, 16 h; series mostly up to 58.5 µM
# [4] = target: Androgen receptor (Homo sapiens) (UniProt P10275); assay: qHTS assay to identify small molecule antagonists of the androgen receptor (AR) signaling pathway (AID 743035; active = well fitted inhibition curve with a large enough effect in the signal ratio in the repeat runs, not every such curve was filed as active; the % refers to the signal ratio); conditions: HEK293 AR-UAS-bla, R1881-stimulated, beta-lactamase FRET, 16 h; series mostly up to 58.5 µM
# Outline: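 Using qHTS, AR-UAS-bla GripTite HEK293 cells received compound, then R1881, and were cultured 16 h at 37C/5% CO2 before a 2 h room-temperature LiveBLAzer B/G FRET substrate step and fluorescence measurement.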
# [5] = target: Androgen receptor (Homo sapiens) (UniProt P10275); assay: qHTS assay to identify small molecule agonists of the androgen receptor (AR) signaling pathway (AID 743036; active = well fitted activation curve with a large enough effect in the signal ratio in the repeat runs, with a control signal flat, not every such curve was filed as active; the % refers to the signal ratio; note: potency is the fitted concentration of half-maximal effect); conditions: HEK293 AR-UAS-bla GripTite, beta-lactamase FRET ratio, 16 h; series mostly up to 62.4 µM
# Outline: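 Following a 4 h settling period, AR-UAS-bla HEK293 cells were dosed with compounds for 16 h at 37C. A 2 h room-temperature incubation with LiveBLAzer B/G FRET substrate preceded the fluorescence measurement.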
# [6] = target: Androgen receptor (Homo sapiens) (UniProt P10275); assay: qHTS assay to identify small molecule agonists of the androgen receptor (AR) signaling pathway using the MDA cell line (AID 743040; note: nearly all actives have a fitted effect of over 20% in size; note: potency is the fitted concentration of half-maximal effect); conditions: MDA-kb2 AR-luc cells, MMTV luciferase, 16 h; series mostly up to 70.3 µM
# Outline: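 Cells plated, 5 h at 37C/0% CO2; compound or DMSO pinned; 16 h at 37C; ONE-Glo added; luminescence measured after 30 min at room temperature. Reporter line: MDA-kb2 with MMTV-luciferase responsive to AR and GR.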
# [7] = qHTS assay to identify small molecule antagonists of the androgen receptor (AR) signaling pathway using the MDA cell line - cell viability counter screen (AID 743041; note: nearly all actives have a fitted effect of over 45% in size); conditions: MDA-kb2 viability, CellTiter-Fluor, 16 h, cells co-treated with R1881 androgen agonist; series mostly up to 70.3 µM
# Outline: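 Cells were plated at 3,000 per well and left 5 h. Compounds in DMSO were then pinned in, followed by R1881. After 16 h at 37C, CellTiter-Fluor fluorescence gave viability.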
# [8] = target: Androgen receptor (Homo sapiens) (UniProt P10275); assay: qHTS assay to identify small molecule antagonists of the androgen receptor (AR) signaling pathway using the MDA cell line (AID 743042; note: nearly all actives have a fitted effect of over 55% in size); conditions: MDA-kb2 AR-luc, MMTV luciferase, R1881 antagonist, 16 h; series mostly up to 70.3 µM
# Outline: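 Antagonist mode: compounds plus R1881 agonist added to MDA-kb2 AR-luc cells, incubated 16 h at 37C. Luciferase reporter luminescence quantified, with multiplexed CellTiter-Fluor readout for cell viability.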
# [9] = qHTS assay for identifying genotoxic compounds that show differential cytotoxicity against isogenic chicken DT40 cell lines with known DNA damage response pathways - Rev3 mutant cell line (AID 743014); conditions: chicken DT40 Rev3-/- viability, CellTiter-Glo, 40 h; series mostly up to 68.4 µM; note: nearly all actives have a fitted effect of over 55% in size; note: potency is the fitted concentration of half-maximal effect
# [10] = qHTS assay for identifying genotoxic compounds that show differential cytotoxicity against isogenic chicken DT40 cell lines with known DNA damage response pathways - Rad54/Ku70 mutant cell line (AID 743015); conditions: DT40 Rad54/Ku70 mutant viability, CellTiter-Glo, 40 h; series mostly up to 66.8 µM; note: nearly all actives have a fitted effect of over 60% in size; note: potency is the fitted concentration of half-maximal effect
# Chain of Androgen receptor (Homo sapiens) (P10275 whole entry, looked up): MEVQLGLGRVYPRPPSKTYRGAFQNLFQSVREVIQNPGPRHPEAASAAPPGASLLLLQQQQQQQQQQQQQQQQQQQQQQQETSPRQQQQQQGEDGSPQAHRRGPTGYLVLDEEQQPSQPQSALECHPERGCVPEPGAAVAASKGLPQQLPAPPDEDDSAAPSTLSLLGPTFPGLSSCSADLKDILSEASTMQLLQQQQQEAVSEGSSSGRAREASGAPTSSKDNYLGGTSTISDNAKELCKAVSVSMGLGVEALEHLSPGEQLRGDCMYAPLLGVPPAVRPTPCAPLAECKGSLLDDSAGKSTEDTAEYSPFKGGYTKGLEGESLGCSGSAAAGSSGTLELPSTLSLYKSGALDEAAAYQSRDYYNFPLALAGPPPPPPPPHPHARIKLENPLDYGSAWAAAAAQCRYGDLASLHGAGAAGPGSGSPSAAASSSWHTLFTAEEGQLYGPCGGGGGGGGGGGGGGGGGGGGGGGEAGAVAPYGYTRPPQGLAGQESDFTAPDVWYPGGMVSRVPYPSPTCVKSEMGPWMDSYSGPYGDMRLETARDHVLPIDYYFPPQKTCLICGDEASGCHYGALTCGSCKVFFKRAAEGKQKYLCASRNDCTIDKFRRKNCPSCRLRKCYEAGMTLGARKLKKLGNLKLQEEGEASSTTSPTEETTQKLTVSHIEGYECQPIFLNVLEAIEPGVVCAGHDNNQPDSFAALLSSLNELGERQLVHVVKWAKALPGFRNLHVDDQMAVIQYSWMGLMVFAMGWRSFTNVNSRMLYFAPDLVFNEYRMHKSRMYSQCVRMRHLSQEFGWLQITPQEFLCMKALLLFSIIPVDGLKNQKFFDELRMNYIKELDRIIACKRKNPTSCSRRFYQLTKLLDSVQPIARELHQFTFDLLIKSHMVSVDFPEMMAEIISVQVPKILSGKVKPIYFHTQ
smiles,measurement,setting,value
CCC(C(=O)OCCN(CC)CC)c1ccccc1 (stereo not drawn),Potency,[1],inactive
same,Potency,[2],inactive
same,Potency,[3],inactive
same,Potency,[4],inactive
same,Potency,[5],inactive
same,Potency,[6],inactive
same,Potency,[7],inactive
same,Potency,[8],inactive
CN1CCN(CCCN2c3ccccc3Sc3ccc(S(=O)(=O)N(C)C)cc32)CC1,Potency,[1],inactive
same,Potency,[9],inactive
O=C(CCCN1CCN(c2ccc(F)cc2)CC1)NC1c2ccccc2CSc2ccccc21 (stereo not drawn),Potency,[1],inactive
same,Potency,[2],13.3 µM (active)
same,Potency,[10],18.8 µM (active)
same,Potency,[7],inactive
O=C(Nc1ccccc1)Nc1ccccc1,Potency,[1],inactive
same,Potency,[9],48.8 µM (active)
same,Potency,[7],inactive
Cc1nc2ccccn2c(=O)c1CCN1CCC(C(=O)c2ccc(F)cc2)CC1,Potency,[1],inactive
same,Potency,[9],inactive
same,Potency,[3],inactive
same,Potency,[7],inactive
O=C(CCCCCCC(=O)Nc1ccccc1)NO,Potency,[1],inactive
same,Potency,[2],1.06 µM (active)
same,Potency,[10],1.5 µM (active)
same,Potency,[7],inactive
O=C(C(=O)c1ccccc1)c1ccccc1,Potency,[1],inactive
same,Potency,[9],inactive
same,Potency,[10],inactive
same,Potency,[3],inactive
O=[N+]([O-])c1cccc(S(=O)(=O)NCCNS(=O)(=O)c2cccc([N+](=O)[O-])c2)c1,Potency,[1],inactive
same,Potency,[2],inactive
same,Potency,[10],inactive
same,Potency,[3],inactive
same,Potency,[7],inactive
same,Potency,[8],inactive
NC(=O)Nc1ccc(Cl)c(Cl)c1,Potency,[1],inactive
same,Potency,[9],60.9 µM (active)
same,Potency,[10],60.9 µM (active)
same,Potency,[3],inactive
CC1=C(/C=C/C(C)=C\C=C\C(C)=C\C(=O)O)C(C)(C)CCC1,Potency,[1],inactive
same,Potency,[2],34.4 µM (active)
same,Potency,[3],inactive
CCCCCCCCSCCO,Potency,[1],inactive
same,Potency,[2],inactive
same,Potency,[3],inactive
same,Potency,[5],inactive
same,Potency,[7],inactive
same,Potency,[8],inactive
CN(C(=O)C(Cl)Cl)c1ccc(OC(=O)c2ccco2)cc1,Potency,[1],inactive
same,Potency,[2],26.6 µM (active)
same,Potency,[3],inactive
same,Potency,[4],inactive
same,Potency,[7],inactive
same,Potency,[8],inactive
NC(=O)Cn1c(=O)cc(CCN2CCN(c3nccc4sccc34)CC2)c2ccc(F)cc21,Potency,[1],inactive
same,Potency,[2],27.3 µM (active)
same,Potency,[10],24.3 µM (active)
same,Potency,[7],inactive
Cc1cnc(C)c(C)n1,Potency,[1],inactive
same,Potency,[2],inactive
same,Potency,[3],inactive
same,Potency,[7],inactive
CCOC(=O)/C=C/C(=O)O,Potency,[1],inactive
same,Potency,[2],inactive
same,Potency,[3],inactive
same,Potency,[4],inactive
same,Potency,[5],inactive
same,Potency,[7],inactive
same,Potency,[8],inactive
CC(=O)[C@H]1CC[C@H]2[C@@H]3C[C@H](C)C4=CC(=O)CC[C@]4(C)[C@H]3[C@@H](O)C[C@]12C,Potency,[1],inactive
same,Potency,[2],9.02 µM (active)
same,Potency,[3],inactive
same,Potency,[4],inactive
same,Potency,[5],0.0129 µM (active)
same,Potency,[6],0.0285 µM (active)
same,Potency,[7],inactive
same,Potency,[8],inactive
CC(C)(C)C(=O)C(Oc1ccc(Cl)cc1)n1ccnc1 (stereo not drawn),Potency,[1],inactive
same,Potency,[2],13.3 µM (active)
same,Potency,[10],21.1 µM (active)
same,Potency,[7],inactive
CCCCCCCC/C=C\CCCCCCCC(=O)OC(CO)CO,Potency,[1],inactive
same,Potency,[2],inactive
same,Potency,[3],inactive
same,Potency,[7],inactive
CC#N,Potency,[1],inactive
same,Potency,[2],inactive
same,Potency,[10],inactive
same,Potency,[7],inactive
Oc1ccc(Nc2ccccc2)cc1,Potency,[1],inactive
same,Potency,[2],5.45 µM (active)
same,Potency,[10],6.86 µM (active)
same,Potency,[5],inactive
same,Potency,[6],inactive
same,Potency,[7],inactive
CCOC(=O)c1ccccc1C,Potency,[1],inactive
same,Potency,[9],61.1 µM (active)
same,Potency,[3],inactive
same,Potency,[7],inactive
O=C(CS)OCCOC(=O)CS,Potency,[1],inactive
same,Potency,[9],68.6 µM (active)
same,Potency,[10],61.1 µM (active)
same,Potency,[3],inactive
same,Potency,[7],inactive
COc1ccc(CCC(=O)c2c(O)cc(O[C@@H]3O[C@H](CO)[C@@H](O)[C@H](O)[C@H]3O[C@@H]3O[C@@H](C)[C@H](O)[C@@H](O)[C@H]3O)cc2O)cc1O,Potency,[1],inactive
same,Potency,[2],inactive
same,Potency,[10],inactive
same,Potency,[4],inactive
same,Potency,[5],inactive
same,Potency,[7],inactive
same,Potency,[8],inactive
C[Si](NC1CCCCC1)(NC1CCCCC1)NC1CCCCC1,Potency,[1],inactive
same,Potency,[9],61.1 µM (active)
same,Potency,[7],inactive
CCOC(=O)[C@@H](C)Oc1ccc(Oc2nc3ccc(Cl)cc3o2)cc1,Potency,[1],inactive
same,Potency,[2],68.6 µM (active)
same,Potency,[10],61.1 µM (active)
same,Potency,[3],inactive
same,Potency,[7],inactive
same,Potency,[8],inactive
CCCCC(CC)COC(=O)COc1ccc(Cl)cc1C (stereo not drawn),Potency,[1],inactive
same,Potency,[9],68.6 µM (active)
same,Potency,[3],inactive
C(=C\c1ccccc1)/CN1CCN(C(c2ccccc2)c2ccccc2)CC1,Potency,[1],inactive
same,Potency,[9],inactive
same,Potency,[3],inactive
C/C=C(\C)C(=O)OCCC(C)CCC=C(C)C (stereo not drawn),Potency,[1],inactive
same,Potency,[2],inactive
same,Potency,[3],inactive
same,Potency,[7],inactive
NCC1CCCC(CN)C1 (stereo not drawn),Potency,[1],inactive
same,Potency,[9],inactive
same,Potency,[10],inactive
same,Potency,[3],inactive
same,Potency,[4],inactive
same,Potency,[5],inactive
same,Potency,[7],inactive
same,Potency,[8],inactive
CCCCC(=O)O[C@]1(C(=O)CO)CC[C@H]2[C@@H]3CCC4=CC(=O)CC[C@]4(C)[C@H]3[C@@H](O)C[C@@]21C,Potency,[1],inactive
same,Potency,[9],inactive
C=CC(C)=CCC=C(C)C,Potency,[1],inactive
same,Potency,[9],inactive
same,Potency,[7],inactive
CC(=N\O)/C(C)=N/O,Potency,[1],inactive
same,Potency,[7],inactive
O=C(c1ccc(O)cc1)c1ccc(Cl)cc1,Potency,[9],62.4 µM (active)
same,Potency,[10],55.6 µM (active)
same,Potency,[3],inactive
